Reference: PubChem BioAssay (EPA / NIEHS)
Several values for one entry are separate records, joined by “and”; a condition that tells them apart may be missing. Equal values may be shown once. Results filed as inconclusive are left out. Where a structure was tested more than once in an assay, its records may differ in their call. Activity calls are given as the source filed them. The calls were made as follows, unless noted: active = hit-call score of the fitted dose curve at least 0.9, where 1 is the maximum; inactive = score below 0.9.

Columns and labels:
[1] = target: human Vitamin D Receptor (VDR), VDR (gene 7421) (UniProt P11473); test: ATG_VDR_TRANS: Attagene TRANS-FACTORIAL HepG2 Assay for human Vitamin D Receptor (VDR) (AID 2283022; active = hit-call score of the fitted dose curve at least 0.9, where 1 is the maximum)
Outline: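 Transactivation by an exogenous VDR-Gal4 chimera in transiently transfected HepG2 cells was measured as reporter transcript level 24 hours after chemical treatment. RT-PCR products were analysed by capillary electrophoresis and fitted in the positive direction relative to DMSO.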

[2] = read-out: Interleukin-8 (IL8), CXCL8 (gene 3576); test: BSK_3C_IL8: BioMAP Diversity Plus: 3C Assay for Interleukin-8 (IL8) Biomarker Activity (AID 2283020); conditions: primary human endothelial cells (HUVEC); actives raise or lower the signal
Outline: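 ELISA read-out of IL-8 from human umbilical vein endothelium, measured 24 h after chemical dosing. Activity is expressed relative to DMSO negative control, with both increases and decreases fitted.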

[3] = read-out: Monokine induced gamma interferon (MIG), CXCL9 (gene 4283); test: BSK_3C_MIG: BioMAP Diversity Plus: 3C Assay for Monokine induced gamma interferon (MIG) Biomarker Activity (AID 2283021); conditions: primary human endothelial cells (HUVEC); actives raise or lower the signal
Outline: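 Read-out is ELISA detection of MIG on human umbilical vein endothelial cells, taken 24 h after dosing. Gain or loss of signal was scored relative to DMSO controls using bidirectional curve fitting.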

[4] = BSK_3C_SRB: Viability Assessment in the BioMAP Diversity Plus: 3C Assay (AID 2283023); conditions: primary human endothelial cells (HUVEC);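 also: fitted both ways against DMSO so a hit may be signal rise or drop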
Outline: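 Cytotoxicity readout in parallel HUVEC 3C cultures: after 24 h compound exposure, cells fixed with 10% TCA, stained with 0.1% SRB and read at 560 nm. Gain or loss relative to DMSO fitted.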

[5] = read-out: Matrix Metallopeptidase 1 (MMP1), MMP1 (gene 4312); test: BSK_BE3C_MMP1: BioMAP Diversity Plus: BE3C Assay for Matrix Metallopeptidase 1 (MMP1) Biomarker Activity (AID 2283024); conditions: primary human bronchial epithelial cells; actives raise or lower the signal
Outline: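 Human bronchial epithelial cells (BE3C system) exposed to compound for 24 h; MMP1 then quantified by ELISA. Activity was fitted in both directions relative to DMSO.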

[6] = read-out: Pselectin, SELP (gene 6403); test: BSK_4H_Pselectin: BioMAP Diversity Plus: 4H Assay for Pselectin Biomarker Activity (AID 2283026); conditions: primary human endothelial cells (HUVEC); actives raise or lower the signal
Outline: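 ELISA read-out of P-selectin on human umbilical vein endothelium after 24 h of dosing. Values derive from bidirectional fitting relative to DMSO. Parallel SRB protein staining flagged overt cytotoxicity.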

[7] = BSK_4H_SRB: Viability Assessment in the BioMAP Diversity Plus: 4H Assay (AID 2283027); conditions: primary human endothelial cells (HUVEC);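 also: cells exposed to compound for 24 h before staining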;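 as to AC50: curves fitted both ways versus DMSO so AC50 may be loss or gain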
Outline: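 Human umbilical vein endothelial cells were dosed with chemical and, after 24 h, fixed with 10% TCA, stained with 0.1% sulforhodamine B, and read at 560 nm to give total protein as a cytotoxicity measure. Bidirectional fitting relative to DMSO control.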

[8] = BSK_BE3C_SRB: Viability Assessment in the BioMAP Diversity Plus: BE3C Assay (AID 2283028); conditions: primary human bronchial epithelial cells
Outline: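 Cytotoxicity read-out: SRB (0.1%) staining of TCA-fixed (10%) human lung bronchial epithelial cells, absorbance 560 nm, 24 h post-dosing. Curves fitted both directions relative to DMSO.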

[9] = read-out: Thrombomodulin, THBD (gene 7056); test: BSK_3C_Thrombomodulin: BioMAP Diversity Plus: 3C Assay for Thrombomodulin Biomarker Activity (AID 2283029); conditions: primary human endothelial cells (HUVEC); actives raise or lower the signal
Outline: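 Read-out is ELISA of thrombomodulin on human umbilical vein endothelium 24 h after chemical dosing. Gain or loss of signal is scored relative to DMSO. Overt cytotoxicity is checked in parallel cultures by sulforhodamine B staining.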

[10] = read-out: Urokinase-type plasminogen activator receptor (uPAR), PLAUR (gene 5329); test: BSK_4H_uPAR: BioMAP Diversity Plus: 4H Assay for Urokinase-type plasminogen activator receptor (uPAR) Biomarker Activity (AID 2283030); conditions: primary human endothelial cells (HUVEC); actives raise or lower the signal
Outline: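 uPAR level read by ELISA on HUVEC cultures (BioMAP 4H) 24 h post-dosing, analyzed for gain or loss relative to DMSO. Parallel SRB staining assessed overt cytotoxicity.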

[11] = read-out: Vascular endothelial growth factor receptor 2 (Homo sapiens) (UniProt P35968); test: BSK_4H_VEGFRII: BioMAP Diversity Plus: 4H Assay for Vascular endothelial growth factor receptor 2 (VEGFR2) Biomarker Activity (AID 2283031); conditions: primary human endothelial cells (HUVEC); actives raise or lower the signal
Outline: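 Measured by ELISA after 24 h of compound treatment: VEGFR2 on primary human umbilical vein endothelial cells, fitted in both directions relative to DMSO. Parallel cultures received SRB staining (560 nm) for overt cytotoxicity.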

[12] = read-out: Human Leukocyte Antigen - DR isotype (HLADR), HLA-DRA (gene 3122); test: BSK_BE3C_HLADR: BioMAP Diversity Plus: BE3C Assay for Human Leukocyte Antigen - DR isotype (HLADR) Biomarker Activity (AID 2283032); conditions: primary human bronchial epithelial cells; actives raise or lower the signal
Outline: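 ELISA read-out of HLA-DR on human lung bronchial epithelial primary cells, measured 24 h post-dosing. Both increases and decreases were scored relative to DMSO vehicle.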

[13] = read-out: Vascular cell adhesion molecule 1 (VCAM1), VCAM1 (gene 7412); test: BSK_4H_VCAM1: BioMAP Diversity Plus: 4H Assay for Vascular cell adhesion molecule 1 (VCAM1) Biomarker Activity (AID 2283033); conditions: primary human endothelial cells (HUVEC); actives raise or lower the signal
Outline: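 ELISA read-out of VCAM-1 on human umbilical vein endothelium 24 hours after chemical dosing; gain or loss of signal was fitted relative to DMSO, with sulforhodamine B staining of parallel cultures flagging overt cytotoxicity.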

[14] = read-out: Interferon-gamma inducible Protein 10 (IP10), CXCL10 (gene 3627); test: BSK_BE3C_IP10: BioMAP Diversity Plus: BE3C Assay for Interferon-gamma inducible Protein 10 (IP10) Biomarker Activity (AID 2283034); conditions: primary human bronchial epithelial cells; actives raise or lower the signal
Outline: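 Chemical is dosed onto human lung bronchial epithelial primary cells, cultures are incubated 24 h, and IP-10 is then quantified by ELISA. Gain or loss of signal is fitted in both directions relative to DMSO.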

[15] = read-out: Monokine induced gamma interferon (MIG), CXCL9 (gene 4283); test: BSK_BE3C_MIG: BioMAP Diversity Plus: BE3C Assay for Monokine induced gamma interferon (MIG) Biomarker Activity (AID 2283035); conditions: primary human bronchial epithelial cells; actives raise or lower the signal;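 also: MIG protein measured by ELISA in BE3C cultures after 24 h of dosing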
Outline: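 ELISA read-out of MIG in human lung bronchial epithelial primary cultures, 24 h post-dosing. Bidirectional curve fit vs DMSO baseline.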

[16] = read-out: Plasminogen activator inhibitor-1 (PAI1), SERPINE1 (gene 5054); test: BSK_BE3C_PAI1: BioMAP Diversity Plus: BE3C Assay for Plasminogen activator inhibitor-1 (PAI1) Biomarker Activity (AID 2283037); conditions: primary human bronchial epithelial cells; actives raise or lower the signal
Outline: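 Primary human lung bronchial epithelial cells; chemical dosing; 24 h; PAI-1 measured by ELISA; bidirectional fit referenced to DMSO as negative control.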

[17] = read-out: urokinase plasminogen activator (uPA), PLAU (gene 5328); test: BSK_BE3C_uPA: BioMAP Diversity Plus: BE3C Assay for urokinase plasminogen activator (uPA) Biomarker Activity (AID 2283038); conditions: primary human bronchial epithelial cells; actives raise or lower the signal;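 also: uPA protein level quantified by ELISA in cell cultures; uPA read one day after compound addition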
Outline: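 ELISA for uPA on human primary bronchial epithelial cultures 24 h post-treatment, gain or loss against DMSO. Parallel SRB staining (0.1% after 10% TCA fixation, 560 nm) assessed overt cytotoxicity.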

[18] = read-out: Urokinase-type plasminogen activator receptor (uPAR), PLAUR (gene 5329); test: BSK_BE3C_uPAR: BioMAP Diversity Plus: BE3C Assay for Urokinase-type plasminogen activator receptor (uPAR) Biomarker Activity (AID 2283039); conditions: primary human bronchial epithelial cells; actives raise or lower the signal;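 also: uPAR protein level measured by ELISA on the cells; cells exposed to compound for one day before measurement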
Outline: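 Human bronchial epithelial primary cells; chemical exposure 24 h; uPAR by ELISA; bidirectional fit vs DMSO control.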

[19] = BSK_3C_Vis: BioMAP Diversity Plus: 3C Assay for Morphology Visualization (AID 2283025); conditions: primary human endothelial cells (HUVEC);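 also: fitted both ways so gain or loss versus DMSO counts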;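 as to AC50: light microscopy image of cell morphology used as background control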
Outline: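 Chemicals were added to primary human umbilical vein endothelium, cells were incubated 24 h, and morphology was then visualized by light microscopy. Gain or loss of signal was fitted bidirectionally relative to DMSO.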

[20] = read-out: Transforming growth factor beta 1 (TGFb1), TGFB1 (gene 7040); test: BSK_BE3C_TGFb1: BioMAP Diversity Plus: BE3C Assay for Transforming growth factor beta 1 (TGFb1) Biomarker Activity (AID 2283036;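 also: TGF-b1 protein level measured by ELISA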); conditions: primary human bronchial epithelial cells; actives raise or lower the signal
Outline: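 Primary human lung bronchial epithelial cells; compound exposure 24 h; TGF-b1 by ELISA; bidirectional fit, DMSO baseline. Parallel SRB total-protein staining for cytotoxicity.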

Measured: AC50

Chain of human Vitamin D Receptor (VDR), VDR (gene 7421) (P11473 whole entry, looked up, the tested form may be a part): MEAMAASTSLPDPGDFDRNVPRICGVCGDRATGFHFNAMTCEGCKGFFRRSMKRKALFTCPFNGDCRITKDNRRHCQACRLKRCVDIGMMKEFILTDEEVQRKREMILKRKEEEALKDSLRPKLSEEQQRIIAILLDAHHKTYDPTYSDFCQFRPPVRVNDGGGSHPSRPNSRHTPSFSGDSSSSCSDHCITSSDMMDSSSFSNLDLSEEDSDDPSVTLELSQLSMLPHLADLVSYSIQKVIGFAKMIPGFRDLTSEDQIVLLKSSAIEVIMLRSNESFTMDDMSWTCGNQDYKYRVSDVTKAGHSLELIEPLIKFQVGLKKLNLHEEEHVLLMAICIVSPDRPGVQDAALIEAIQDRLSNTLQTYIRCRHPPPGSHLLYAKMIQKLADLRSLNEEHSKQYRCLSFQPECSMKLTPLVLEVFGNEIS

CC(=O)c1ccc(-c2ccccc2)cc1
inactive: [1]

CCCCOCC1CO1 (stereo not given)
inactive: [1]

CC(O)C#N (stereo not given)
inactive: [1]

Clc1ccc(Oc2ccccc2)cc1
inactive: [1]

C=CC(=O)OCC(F)(F)C(F)F
active: [6] 19.2 µM | [9] 8.19 µM | [12] 44.9 µM | [13] 38.9 µM and 30 µM
inactive: [2] | [3] | [4] | [5] | [6] | [7] | [8] | [9] | [10] | [11] | [12] | [14] | [15] | [16] | [17] | [18]

O=P(OCC(Br)CBr)(OCC(Br)CBr)OCC(Br)CBr (stereo not given)
active: [2] 17.4 µM | [4] 10.3 µM | [5] 3.88 µM | [19] 12.4 µM | [7] 1.54 µM | [13] 3.69 µM
not listed: [1] | [15]
inactive: all other assays above

O=C(O)C(Cl)Cl
not listed: [1] | [15]
inactive: all other assays above
